Assay outcomes (PubChem)
TDP1 cell noCPT: qHTS for Inhibitors of human tyrosyl-DNA phosphodiesterase 1 (TDP1): qHTS in cells in absence of CPT. DT40 Tdp1-/- hTDP1 cells, no CPT, ATP luminescence, 48 h. Potency, µM (titrated, usually from 46.2 µM), without a hit: top-dose activity change, negative = growth inhibition, hits mostly inhibitors. actives 15% (n = 420,000). AID 686978, 2013; note: potency is the fitted concentration of half-maximal effect; % is set by controls: 0 for no effect and ±100 for the full control effect; nearly all actives have a fitted effect of over 55% in size
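Growth of hTDP1-complemented DT40 Tdp1-knockout cells is measured by ATP luminescence after at least 48 hr compound exposure at 37 °C, with DMSO substituting for the 20 nM CPT used in the parallel screen.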
IL-1B inflam inh: qHTS for Inhibitors of Inflammasome Signaling: IL-1-beta AlphaLISA Primary Screen; activity change, % at 57.5 µM; actives 4.7% (n = 360,000); AID 743279, 2014; THP-1 LPS/ATP IL-1B secretion, AlphaLISA, 16 h; hits give low values; in the data active = activity change below about -50%; inconclusive = mostly about -30% to -49%; note: % is set by controls: 0 for no effect and ±100 for the full control effect
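Secreted IL-1B measured by AlphaLISA bead assay after 16 h compound exposure of THP-1 cells; compounds (final up to 57.5 uM) added 1 h before LPS (250 ng/mL) and ATP (1.25 mM) stimulation; lower signal means less secretion.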
MCF10A rerep: A quantitative high throughput screen for small molecules that induce DNA re-replication in MCF 10a normal breast cells; Potency, µM (top dose mostly 46.1 µM), for the others: top-dose activity, positive = re-replication, hits mostly activators; actives 2.9% (n = 350,000); MCF 10A DNA re-replication, Hoechst nuclear intensity, 48 h; AID 624296, 2012; note: potency is the fitted concentration of half-maximal effect; % of control where 0% means no effect; nearly all actives have a fitted effect of over 50% in size
Chronic BCR inh: qHTS Assay to Find Inhibitors of Chronic Active B-Cell Receptor Signaling. Potency, µM (titrated, usually from 46.1 µM), without a hit: at the highest dose activity change, negative = inhibition, actives largely listed as inhibitors. ABC-DLBCL IkBa-CBG/CBR reporter, luminescence ratio, 4 h. AID 493014, 2011. actives 0.05% (n = 340,000); active = well fitted inhibition curve with a large enough effect in the signal ratio, with a control signal flat, not every such curve was filed as active; inconclusive = small, poorly fitted or top-dose-only effect, or effect the other way, or a change in a side signal; the % refers to the signal ratio;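 note: potency is the fitted concentration of half-maximal effect; plate controls were basal doxycycline-induced cells for no effect and cells given 10 µM MG132 for full effect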
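Compounds up to 46 uM were incubated four hours with TMD8 cells whose green CBG68 luciferase is fused to IkappaBalpha; red CBR luminescence normalised the signal, and concentration-effect curves were fitted to fusion, red and ratio data.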
DT40 TDP1 CPT: qHTS for Inhibitors of human tyrosyl-DNA phosphodiesterase 1 (TDP1): qHTS in cells in presence of CPT; chicken DT40 Tdp1-/-;hTDP1 cells + 20 nM CPT, ATP luminescence, 48 h; Potency, µM (series often up to 46.2 µM), for inactives: top-dose activity change, negative = growth inhibition, usual class: inhibitors; actives 12% (n = 420,000); AID 686979, 2013; note: potency is the fitted concentration of half-maximal effect; % is set by controls: 0 for no effect and ±100 for the full control effect; nearly all actives have a fitted effect of over 55% in size
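Cell growth measured by CellTiter-Glo luminescence after a minimum 48 h, 37 C compound exposure with 20 nM CPT in Tdp1-knockout DT40 cells stably expressing hTDP1, seeded 400/well; qHTS titration format.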
SW480 rerep: A quantitative high throughput screen for small molecules that induce DNA re-replication in SW480 colon adenocarcinoma cells; SW480 DNA re-replication, Hoechst DNA content imaging, 48 h; Potency, µM (top dose mostly 46.1 µM), for the others: at the highest dose re-replication activation, most hits filed as activators; actives 1.8% (n = 340,000); AID 624297, 2012; note: potency is the fitted concentration of half-maximal effect; % of control where 0% means no effect; nearly all actives have a fitted effect of over 55% in size
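Cells (250 per well) received 23 nL compound or DMSO by pin tool and were kept 48 hr at 37 C, 5% CO2. Nuclei were then stained with Hoechst for 40 min and scanned for DNA content.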
* = called active by the depositor; ? = inconclusive; . = not tested or not shown. Rows were chosen to be rich in hits. Some 19% of all compounds tested hit in one or more screens of this group. Unless noted, calls come from the whole dose curve; as a rule, active = well fitted curve in the direction sought with a large enough effect; inconclusive = small, poorly fitted or top-dose-only effect, or another doubt; inactive = no such curve, though single readings can be large; an effect the other way counts as inactive or inconclusive.

SMILES	TDP1 cell noCPT	IL-1B inflam inh	MCF10A rerep	Chronic BCR inh	DT40 TDP1 CPT	SW480 rerep
c1nc(N2CCN(Cc3ccc4c(c3)OCO4)CC2)c2[nH]cnc2n1	?	9	-8%	0%	?	10%
C=Cc1ccc(S(=O)(=O)O)cc1	-12%	.	-7%	.	2%	-3%
c1ccc2[nH]c(CSc3nc4ccccc4s3)nc2c1	15µM*	24	11%	?	?	17%
COc1ccccc1/C=N/NC(=O)c1csc(C)c1C	-8%	-5	1%	?	7%	-7%
CSc1nc2sc3c(c2c(=O)[nH]1)CC(C)(C)OC3	-14%	20	-12%	-3%	?	-4%
O=S1(=O)CCN(OCc2ccc(Cl)cc2)CC1	-7%	4	-1%	7%	-12%	-6%
O=c1nc(/C=C/c2cc([N+](=O)[O-])ccc2Cl)cc(C(F)(F)F)[nH]1	23µM*	-94*	3.3µM*	?	?	7%
Cc1cc(O)c(C(C)C)cc1N=Cc1ccc([N+](=O)[O-])cc1	16µM*	0	18µM*	.	7.3µM*	18µM*
O=C(CNC(=O)c1ccccc1)OCC(=O)c1ccc2ccccc2c1	-4%	.	.	.	-12%	.
COc1ccc(NC(=O)c2cn3c4c(ccc(Cl)c4c2=O)OC(C)C3)cc1OC (configuration not stated)	?	.	.	.	-9%	.
O=C(O)Cc1ccc(O)c(F)c1	4%	12	3%	1%	1%	-11%
O=C(NNC(=O)c1c(O)c2ccccc2[nH]c1=O)c1ccccc1	-16%	0	?	?	?	?
COc1cccc(C2=Nc3cccc4cccc(c34)N2)c1	?	1	-1%	?	?	-4%
Clc1cccc(Cc2c(-c3cccc(Cl)c3)nc3ccc(Br)cn23)c1	?	6	.	.	?	.
CCN(C(=O)COC(=O)CNC(=O)c1ccc(C)cc1)c1c(N)n(Cc2ccccc2)c(=O)[nH]c1=O	17%	3	-1%	1%	-5%	-13%
C[C@@H]1CN([C@@H](C)CO)C(=O)c2cc(N(C)C)ccc2O[C@@H](C)CCCCO[C@@H]1CN(C)Cc1ccc2c(c1)OCO2	16µM*	-26	.	.	16µM*	.
COc1ccccc1CNC(=O)CCC(=O)N1Cc2cccc(OC)c2Oc2ncccc21	-10%	1	-3%	4%	7%	-5%
COc1cccc(NC(=O)CN(C)C(=O)c2cccc(S(=O)(=O)N3CCN(c4ccccc4)CC3)c2)c1	-59%	-4	-21%	?	?	?
CC1CN(S(=O)(=O)c2cccc(C(=O)Nc3ccccc3N3CCCCC3)c2)CC(C)O1 (configuration not stated)	13µM*	-1	14%	0%	16µM*	-4%
COc1ccc(N2CCN(CCNC(=O)c3ccc4nc5ccccc5c(=O)n4c3)CC2)cc1	1%	13	-4%	9%	-26%	-2%
Cc1cc2ccccn2c1C(=O)c1ccc([N+](=O)[O-])o1	18µM*	-99*	?	?	23µM*	21µM*
COc1cc(N(C)C)ccc1[C@]1(O)C(=O)N(C)c2ccc(Br)cc21	?	-9	.	.	-26%	.
O[C@@H]1CN(Cc2ccc(-n3cccn3)cc2)CC[C@H]1N1CCN(c2ccccc2F)CC1	3.7µM*	-62*	?	0%	13µM*	?
CCOC(=O)CN1C(C(=O)c2ccccc2)=C(OC(=O)c2ccccc2)c2ccccc2S1(=O)=O	26µM*	.	.	.	21µM*	.
Cc1ccc2oc(-c3ccc(C)c(NC(=O)c4ccc(N5CCC(C)CC5)c([N+](=O)[O-])c4)c3)nc2c1	0%	.	.	.	-4%	.
SMILES	TDP1 cell noCPT	IL-1B inflam inh	MCF10A rerep	Chronic BCR inh	DT40 TDP1 CPT	SW480 rerep
CC(C)C1C(=O)N(Cc2cn(CCC3OCCCO3)nn2)CCS(=O)(=O)N1Cc1ccc(-c2ccc(Cl)nc2)cc1 (configuration not stated)	23µM*	?	.	.	?	.
Fc1ccc(/C=C2\CCCC3=C2Nc2ncnn2C3c2ccc(F)cc2)cc1 (configuration not stated)	18µM*	-122*	5.8µM*	?	15µM*	23µM*
CCOCCCn1c(=NC(=O)c2cccs2)c(C#N)cc2c(=O)n3cccc(C)c3nc21	?	49	9.2µM*	22%	?	?
COc1ccc(C2=NO[C@@H]3C(=O)N(c4cccc(C)c4C)C(=O)[C@H]23)cc1OC	-12%	-2	-2%	?	1%	-4%
C/C(=N/NC(=O)c1ccc(C(C)(C)C)cc1)c1ccccn1	0.23µM*	84	?	.	0.46µM*	?
Nc1nc(NCCCN2CCOCC2)nc(Nc2ccccc2F)c1[N+](=O)[O-]	16µM*	-57*	3%	-2%	-11%	-4%
COc1cc(C2(C)SCCCS2)cc(OC)c1OC	?	5	.	.	?	.
COc1ccc(NC(=O)COC(=O)CCc2ccc(S(=O)(=O)N3CCOCC3)cc2)c(OC)c1	8%	10	6%	0%	-15%	4%
Cc1cc(C)cc(NC(=O)C2(c3ccccc3)CC2(Cl)Cl)c1 (configuration not stated)	?	-14	?	?	?	?
O=C1CC(c2ccsc2)c2ccc3ccccc3c2N1 (configuration not stated)	?	21	?	8%	-3%	5%
CCCNC(=O)c1ccc(N2CCC3(CC2)CC(c2cccc(Br)c2)=NO3)c([N+](=O)[O-])c1	8.2µM*	?	-3%	14%	6.5µM*	-10%
